The panel holds about 83,000 compounds, 20% with a hit somewhere; the sample as a whole holds those more often.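 Method: cells in 96-well plates; compound added at one concentration; 48 h incubation; percent growth measured; values under 10 scored active.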 Values without a mark were called inactive. Activity calls are given as the source filed them.
Tests used:
Experiment in all cases: NCI-60 one-dose screen, 48 h (100 = growth as untreated, 0 = no growth, -100 = all killed)
Conditions in all cases: 10 µM unless noted
HCT-15 colon = system: HCT-15 colon
HT29 colon = system: HT29 colon
SNB-75 CNS = system: SNB-75 CNS
SNB-19 CNS = system: SNB-19 CNS
U251 CNS = system: U251 CNS
PC-3 prostate = system: PC-3 prostate
SK-MEL-5 melanoma = system: SK-MEL-5 melanoma
UACC-62 melanoma = system: UACC-62 melanoma
LOX IMVI melanoma = system: LOX IMVI melanoma
SK-MEL-28 melanoma = system: SK-MEL-28 melanoma
SK-MEL-2 melanoma = system: SK-MEL-2 melanoma
EKVX NSCLC = system: EKVX NSCLC
SN12C renal = system: SN12C renal
UO-31 renal = system: UO-31 renal
TK-10 renal = system: TK-10 renal
ACHN renal = system: ACHN renal
CAKI-1 renal = system: CAKI-1 renal
A498 renal = system: A498 renal
CCRF-CEM leukemia = system: CCRF-CEM leukemia
MOLT-4 leukemia = system: MOLT-4 leukemia

Structure (SMILES)	growth (HCT-15 colon)	growth (HT29 colon)	growth (SNB-75 CNS)	growth (SNB-19 CNS)	growth (U251 CNS)	growth (PC-3 prostate)	growth (SK-MEL-5 melanoma)	growth (UACC-62 melanoma)	growth (LOX IMVI melanoma)	growth (SK-MEL-28 melanoma)	growth (SK-MEL-2 melanoma)	growth (EKVX NSCLC)	growth (SN12C renal)	growth (UO-31 renal)	growth (TK-10 renal)	growth (ACHN renal)	growth (CAKI-1 renal)	growth (A498 renal)	growth (CCRF-CEM leukemia)	growth (MOLT-4 leukemia)
COc1cc2nc(Cl)nc(Nc3cccc(C4=Nc5c(N)nc(N)nc5NC(c5ccc6c(c5)OCO6)C4)c3)c2cc1OC (stereo not given)	33.2%	68.9%	82.2%	78.4%	8.17% (active)	63.6%	72.1%	94.8%	52.6%	106%	85.2%	86.1%	78.6%	86%	113%	94%	82.8%	105%	26.8%	27%
C#CCOC(=O)[C@@H]1CCCN1CC#C	85.7%	82.4%	77.8%	86.9%	81.4%	51.2%	90.2%	92.8%	77.7%	107%	98.2%	86.3%	92.6%	66.1%	96.2%	85.7%	76.3%	93.5%	81.9%	61.5%
O=C(Nc1cccc(C(F)(F)F)c1)c1cc(-c2ccc(F)cc2F)ccc1O	8.57% (active)	74.1%	-0.914% (active)	11.4%	10.4%	7.15% (active)	-66% (active)	2.01% (active)	0.316% (active)	24.6%	-12.6% (active)	9.81% (active)	2.11% (active)	-14.3% (active)	12.6%	5.71% (active)	-21% (active)	-38.5% (active)	20.8%	4.43% (active)
Cn1ccnc1C(=O)/C=C/c1ccc(NC(=O)c2ccc(F)cc2)cc1	16.9%	7.13% (active)	46.9%	28.1%	23.3%	27.6%	68.2%	49.9%	6.38% (active)	90.9%	106%	42.1%	25%	42.3%	89.5%	37.6%	41.4%	78.1%	7.06% (active)	16.6%
Oc1ccc(CSc2nnc(-c3ccc(Cl)cc3)n2-c2ccccc2)c2cccnc12	14.4%	92.7%	16.6%	13.3%	3.32% (active)	19.1%	5.67% (active)	9.41% (active)	29.5%	42.4%	35.2%	28.6%	33.2%	0.657% (active)	28.2%	30.5%	48.7%	50.2%	20.8%	28.5%
NC(=O)c1c(NC(=O)c2ccccc2C(F)(F)F)sc2c1CCC(=O)C2	10.7%	18.7%	44.8%	20.8%	14.3%	17.5%	-59.5% (active)	10.4%	19.7%	42.4%	45.5%	24.3%	40.3%	-7.49% (active)	28.1%	8.24% (active)	-2.3% (active)	85.9%	16.3%	19.9%
CC1=NC2=NN3C(=NN2C(c2ccccc2)=C1)N=NC(c1ccc(Br)cc1)=C3c1ccc(Br)cc1	103%	105%	117%	98.1%	103%	97.1%	106%	89.9%	100%	105%	103%	96%	101%	80.1%	128%	99.3%	95.7%	98.7%	106%	99.8%
O=C(Cn1cc[n+](CC(=O)c2ccc(-c3ccccc3)cc2)c1)Nc1cccc2cccnc12	101%	59.8%	63.4%	57.7%	58.3%	54.5%	69.6%	59.1%	79.2%	74.9%	83%	86.8%	75.9%	94.3%	119%	105%	102%	88.6%	64.9%	73.5%
N#Cc1cnc2ccc(-c3cnc(N)nc3)cc2c1N1CCc2cc(F)c(Cl)cc21	4.26% (active)	11.4%	19.1%	12.2%	10.3%	2.78% (active)	-92.3% (active)	-17.2% (active)	2.73% (active)	7.06% (active)	-32.5% (active)	-7.03% (active)	15%	-6.05% (active)	-20.5% (active)	7.59% (active)	5.2% (active)	-49.7% (active)	5.74% (active)	0.22% (active)
CCCCCc1ccc(S(=O)(=O)Nc2cccc(-c3csc(NC(=O)CN4CCN(CCO)CC4)n3)c2)cc1	51.3%	35.6%	88%	82.6%	55.4%	64.1%	51.7%	90%	-45.9% (active)	79.4%	99.7%	81.4%	86.6%	79.9%	113%	101%	76.2%	81%	53.8%	58.8%
CCN(CC)c1ccc2c(c1)Oc1nc(N)c(C#N)c(N)c1C2Sc1ccc(F)cc1 (stereo not given)	-84.8% (active)	-42.4% (active)	-3.74% (active)	-94.9% (active)	-73.4% (active)	-74% (active)	-96.2% (active)	-52.5% (active)	-92.6% (active)	-62% (active)	-61.3% (active)	-85.8% (active)	-77.8% (active)	-99.5% (active)	-33.6% (active)	-91% (active)	-81.9% (active)	-1.93% (active)	-23% (active)	-12.8% (active)
O=C(c1ccc(O)c(C(=O)N2Cc3ccc(OCCC[P+](c4ccccc4)(c4ccccc4)c4ccccc4)cc3C2)c1)N1Cc2cccc(F)c2C1	97.6%	101%	95.4%	38.1%	56.8%	78.9%	29.3%	45.5%	67.1%	58%	65.2%	70.3%	88.6%	80.6%	100%	101%	93.1%	85.7%	57.4%	108%
N#Cc1c(NC(=O)c2cccc(C(F)(F)F)c2F)sc2c1CCC(=O)C2	-49.6% (active)	4.38% (active)	-66.3% (active)	15.4%	0.119% (active)	-43.9% (active)	-91.1% (active)	-56.6% (active)	-8.55% (active)	-71.8% (active)	5.28% (active)	5.47% (active)	7.61% (active)	-99.7% (active)	24.1%	-95.5% (active)	-83.5% (active)	-8.37% (active)	7.8% (active)	-0.731% (active)
COc1ccc(/C=C/C(=O)c2cccc(NC(=O)CSc3nc4ccccc4c(=O)n3-c3ccccc3)c2)cc1OC	89.5%	112%	86.2%	93.4%	101%	97%	99%	89.9%	91.5%	115%	104%	103%	105%	91.9%	125%	100%	88%	99.4%	115%	91.1%
COc1cccc(N2CCN(c3ncnc4c3[nH]c3ccc(F)cc34)C[C@H]2C)c1	68.4%	70.4%	63.2%	68.7%	67.9%	38.2%	-62.3% (active)	40.5%	63.1%	50.7%	55%	50.9%	71.5%	31.6%	95%	63.2%	42.9%	37%	33.3%	6.42% (active)
